One may read the viability as a read-out of living cells in per cent, often relative to untreated cells.

Each structure is given as a SMILES string. Records with an inconclusive call do not appear. Calls of active or inactive are those of the source. Calls come from the whole dose curve; as a rule, active = well fitted curve in the direction sought with a large enough effect; inconclusive = small, poorly fitted or top-dose-only effect, or another doubt; inactive = no such curve, though single readings can be large; an effect the other way counts as inactive or inconclusive.

Assay [1] addresses Aldehyde dehydrogenase, mitochondrial (Homo sapiens) (UniProt P05091). In words: qHTS for Inhibitors of the Aldehyde Dehydrogenase Family (ALDH2) Primary screen (AID 2061308). Note: nearly all actives have a fitted effect of over 55% in size. Note: potency is the fitted concentration of half-maximal effect. On the technique in general: qHTS replaces the single test concentration by a dilution series.
Assay [2] has as its target Retinal dehydrogenase 2 (Homo sapiens) (UniProt O94788). In words: qHTS for Inhibitors of the Aldehyde Dehydrogenase Family (ALDH1A2) Confirmation screens (AID 2061314). Note: nearly all actives have a fitted effect of over 65% in size. Note: potency is the fitted concentration of half-maximal effect.
The target of assay [3] is Retinaldehyde dehydrogenase 3 (Homo sapiens) (UniProt P47895). In words: qHTS for Inhibitors of the Aldehyde Dehydrogenase Family (ALDH1A3) Primary screen (AID 2061315).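 Note: plate controls were DMSO vehicle for no effect and reference inhibitor for full effect.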
For assay [4], the target named is Aldehyde dehydrogenase 1A1 (Homo sapiens) (UniProt P00352). Kind of assay: qHTS for Inhibitors of the Aldehyde Dehydrogenase Family (ALDH1A1) Confirmatory screens (AID 2061316). Note: potency is the fitted concentration of half-maximal effect; nearly all actives have a fitted effect of over 65% in size.
The target of assay [5] is Retinaldehyde dehydrogenase 3 (Homo sapiens) (UniProt P47895). Kind of assay: qHTS for Inhibitors of the Aldehyde Dehydrogenase Family (ALDH1A3) Validation screen (AID 2061312). Note: % is set by controls: 0 for no effect and ±100 for the full control effect; nearly all actives have a fitted effect of over 45% in size.
Assay [6] in a line: BET inhibitor-based combinations targeting novel dependencies in MECOM-rearranged (r) AML: SET-2 cell line (AID 2202231).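 For viability: plate controls were DMSO treated cells for no effect and wells without cells for full effect.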 Note: nearly all actives have a fitted effect of over 35% in size. Note: potency is the fitted concentration of half-maximal effect. Particulars: SET-2 AML cells viability, CellTiter-Glo luminescence, 48 h; viability: stronger effect = lower value, concentration not given here. In a few lines: (§1)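 Readout: CellTiter-Glo luminescence. Exposure: 48 h, 11 concentrations, 500 cells/well. Metric: AUC and within-line Z-AUC after DMSO/empty-well normalization.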
(Cellular ATP, detected with luciferase, serves as a proxy for viable cell number.)

A short description of assay [7]: BET inhibitor-based combinations targeting novel dependencies in MECOM-rearranged (r) AML: OCI-AML3 cell line (AID 2202232). Note: potency is the fitted concentration of half-maximal effect; nearly all actives have a fitted effect of over 35% in size. Particulars: Potency: OCI-AML3 viability. Summed up:
as §1

Assay [8] can be described thus: BET inhibitor-based combinations targeting novel dependencies in MECOM-rearranged (r) AML: MV-4-11 cell line (AID 2202233). Note: potency is the fitted concentration of half-maximal effect; nearly all actives have a fitted effect of over 45% in size. In a few lines: (§2)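 Seeding density was 500 cells/well, and drug exposure lasted 48 hr under standard culture conditions. Read-out used CellTiter-Glo reagent with a 15 min room-temperature incubation before luminescence measurement; AUC and Z-AUC summarize the normalized responses.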

Assay [9] is described as follows: BET inhibitor-based combinations targeting novel dependencies in MECOM-rearranged (r) AML: HNT-34 cell line (AID 2202234). Note: potency is the fitted concentration of half-maximal effect; nearly all actives have a fitted effect of over 35% in size. Summed up:
as §2

A short description of assay [10]: BET inhibitor-based combinations targeting novel dependencies in MECOM-rearranged (r) AML: AML-191 cell line (AID 2202236; note: potency is the fitted concentration of half-maximal effect; nearly all actives have a fitted effect of over 35% in size). Summed up: as §1
The nature of assay [11]: BET inhibitor-based combinations targeting novel dependencies in MECOM-rearranged (r) AML: AML-194 cell line (AID 2202237; note: nearly all actives have a fitted effect of over 40% in size; note: potency is the fitted concentration of half-maximal effect). Summed up:
as §1

Assay [12] is described as follows: BET inhibitor-based combinations targeting novel dependencies in MECOM-rearranged (r) AML: UCSD-AML1 cell line (AID 2202235). Note: nearly all actives have a fitted effect of over 40% in size. Note: potency is the fitted concentration of half-maximal effect. Summed up:
as §2

As for `CC(=O)Nc1sc2c(c1-c1nc3ccccc3s1)CCN(C(C)C)C2`, the Potency result in assay [1] and in assay [3] was “inactive” each time. Moreover, the Potency in [2] is 28.3 µM (active).
Turning to `Cc1ccc(NS(=O)(=O)c2ccc3c(c2)C(Cl)(Cl)C(=O)N3)cc1C`, the Potency entry in assay [1] and in assay [3] was “inactive” in each case. Further, the Potency was 3.18 µM (active) in assay [2] and 7.12 µM (active) in [4].
On to `CC(C)(C)OC(=O)N1CCN(c2ccc(NCc3ccc(-c4ccc(C#N)cc4)nc3)cc2)CC1`, for which the Potency result in assay [1], in [2] and in assay [3] was “inactive” each time. Besides, the Potency in assay [4] was 15.9 µM (active).
Consider `OCCNC1CCCc2c1[nH]c1ccc(-c3ccccc3)cc21` (stereo unspecified), for which the Potency entry in assay [1], in assay [5] and in assay [3] was “inactive” each time. In addition, the Potency in [6] is 11.8 µM (active); in assay [7] it was 16.6 µM (active); in assay [8], 11.8 µM (active); in [9], 14.8 µM (active); in assay [10] it was 16.6 µM (active); in assay [11], 13.2 µM (active).
Turning to `CON(C)C(=O)N1N=C(c2cc(F)ccc2F)S[C@@]1(CCCN)c1ccccc1`, the Potency entry in [1], in assay [5] and in assay [3] was “inactive” throughout. The Potency in [6] is 0.0295 µM (active); in assay [7] it was 0.0093 µM (active); in [8], 0.0118 µM (active); in assay [10], 0.0132 µM (active).
`O=C(Nc1ncc(Cc2ccc(C(F)(F)F)cc2)s1)c1ccc(-c2ccc([N+](=O)[O-])cc2)o1`: the Potency result in assay [1] and in assay [3] was “inactive” each time. Also, the Potency in [2] is 22.5 µM (active).
On to `O=C(N[C@H]1CCC[C@H](CO)C1)C1CCN(c2nc3cc(Cl)c(-c4ccc(Cl)cc4)cc3o2)CC1`, for which the Potency entry in assay [1], in [5], in [3] and in [12] was “inactive” throughout. The values for the Potency in assay [6] and in assay [8] were 20.9 µM (active) and 23.5 µM (active), respectively.
Regarding `Cc1ccc(S(=O)(=O)c2ncccc2[N+](=O)[O-])cc1`, the Potency in assay [1] was 6.31 µM (active); in [2] it was 0.449 µM (active).
Take `C=C(c1ccc(C(=O)O)cc1)c1cc2c(cc1C)C(C)(C)CCC2(C)C`: the Potency result in assay [1], in [5], in assay [3] and in [11] was “inactive” throughout. Further, the viability in assay [6] was 115% (inactive). For the same molecule, in [8], the Potency was 0.148 µM (active).
Regarding `COc1ccc(C2=Nn3c(nnc3-c3ccc(OC)cc3OC)SC2)cc1`, the Potency entry in assay [1], in [2] and in [3] was “inactive” throughout.
Turning to `COCCOC(=O)C1=C(C)NC2=C(C(=O)CC(c3ccccc3OC)C2)C1c1cccc(O)c1` (stereo unspecified), the Potency result in assay [1], in assay [5] and in [3] was “inactive” each time. Moreover, the values for the Potency in [6], in assay [8] and in assay [10] were 16.6 µM (active), 5.25 µM (active) and 14.8 µM (active), respectively.
As to `CC(=O)NC(c1ccco1)c1cc(Cl)c2ccc(Cl)nc2c1O` (stereo unspecified), in assay [1], the Potency result was “inactive”. Moreover, the Potency in assay [2] is 6.34 µM (active).
Regarding `O=C(c1ccc(F)c(F)c1Nc1ccc(I)cc1F)N1CC(O)([C@@H]2CCCCN2)C1`, the Potency entry in assay [1], in assay [5] and in assay [3] was “inactive” in each case. The Potency in assay [9] is 0.742 µM (active); in assay [12], 0.296 µM (active); in [10], 8.33 µM (active); in [11], 7.42 µM (active).
For `Cc1[nH]c2ccccc2c1CCNCc1ccc(/C=C/C(=O)NO)cc1`, the Potency entry in assay [1] and in [5] was “inactive” in each case. Further, the Potency in assay [6] was 0.0833 µM (active); in assay [7], 0.0661 µM (active); in assay [8], 0.0525 µM (active); in assay [10] it was 0.0833 µM (active); in assay [11], 0.105 µM (active).
`Cc1ccc(CNc2ccc(N3CCOCC3)cc2)cc1`: the Potency result in [1] is “inactive”. In [2], the Potency was 11.3 µM (active).
